Compound activity: PubChem BioAssay, several laboratories
SENP6 block – SENP6 protease inhibitors, primary screen, biochemical, luminescence, uHTS; AID 2599, 2010; inhibition, % at 10 µM; Recombinant SENP6 catalytic domain, aminoluciferin luminescence; hit rate 1.8% among 330,000;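 active = inhibition above about 50% at the single tested dose, limit read from the data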;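 note: plate controls were DMSO wells with enzyme for no effect and DMSO wells lacking enzyme for full effect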
Target sequence (Q9GZR1 628-1112 limits assumed): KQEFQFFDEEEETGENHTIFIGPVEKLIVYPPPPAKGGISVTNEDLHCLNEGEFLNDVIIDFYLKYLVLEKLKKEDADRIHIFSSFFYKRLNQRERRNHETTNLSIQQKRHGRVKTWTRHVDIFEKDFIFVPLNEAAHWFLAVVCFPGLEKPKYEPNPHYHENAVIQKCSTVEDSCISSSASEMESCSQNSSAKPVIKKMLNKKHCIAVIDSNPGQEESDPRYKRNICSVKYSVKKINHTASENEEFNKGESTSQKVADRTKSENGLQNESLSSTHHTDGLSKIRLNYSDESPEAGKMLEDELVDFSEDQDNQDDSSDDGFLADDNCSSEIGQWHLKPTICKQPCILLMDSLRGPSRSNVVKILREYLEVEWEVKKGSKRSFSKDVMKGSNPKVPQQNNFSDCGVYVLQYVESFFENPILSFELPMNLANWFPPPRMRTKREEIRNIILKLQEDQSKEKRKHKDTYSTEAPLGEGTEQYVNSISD
HSP90 inh – HSP90 inhibitors, primary screen, cell lysate, luminescence | Heat shock protein HSP 90 (rabbit reticulocyte lysate; luciferase refolding) | AID 1789, 2009 | hit rate 0.91% among 290,000 | inhibition, % at 5.6 µM | Rabbit reticulocyte lysate, luciferase refolding luminescence, 3 h;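 active = inhibition above the screen-wide mean plus 3 SD, computed separately per campaign, cut at about 16% in these data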;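 note: 0% = DMSO wells and 100% = 60 µM geldanamycin wells; inhibitors lower the luminescence because luciferase stays unfolded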
SENP8 block-1 – human SENP8 protease inhibitors, primary screen, biochemical, fluorescence, Nedd8 protein substrate, uHTS; Sentrin-specific protease 8 (Homo sapiens), Q96LD8; recombinant SENP8; inhibition, % at 20 µM; hit rate 0.64% among 360,000; in the data active = inhibition mostly above about 40%, no sharp cut-off; inactive = mostly below about 27%
SENP7 inh – SENP7 protease inhibitors, primary screen, biochemical, luminescence, uHTS. hit rate 1.5% among 330,000. AID 434973, 2010. recombinant SENP7, Z-RLRGG-aminoluciferin luminescence, 40 min. inhibition, % at 5 µM. Sentrin-specific protease 7 (Homo sapiens), Q9BQF6;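 active = inhibition above about 50% at the single test dose, limit read from the data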;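 note: plate controls were DMSO with enzyme for no effect and no enzyme buffer wells for full effect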
SENP8 block-2 – SENP8 protease inhibitors, primary screen, biochemical, luminescence | Sentrin-specific protease 8 (Homo sapiens), Q96LD8 | inhibition, % at 10 µM | purified SENP8, Z-RLRGG-aminoluciferin cleavage | hit rate 1.2% among 330,000 | AID 2540, 2010; in the data active = inhibition above about 50%
SENP8 confirm – SENP8 protease inhibitors, retest, confirmation, biochemical, luminescence, single concentration. inhibition, % at 12.5 µM. hit rate 40% among 6,200. shares compounds with SENP7 inh. Recombinant SENP8, Z-RLRGG-aminoluciferin luminescence, 60 min. AID 488912, 2010;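 active = mean inhibition across replicates above about 50%, limit read from the data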
SENP6 conf – SENP6 protease inhibitors, confirmation, biochemical, luminescence, single concentration; shares compounds with SENP7 inh; recombinant SENP6, Z-RLRGG-aminoluciferin luminescence; inhibition, % at 12.5 µM; hit rate 58% among 6,200; AID 488915, 2010
SENP7 confirm – SENP7 protease inhibitors, retest, confirmation, biochemical, luminescence, single concentration; hit rate 69% among 6,200; shares compounds with SENP7 inh; recombinant SENP7, Z-RLRGG-aminoluciferin luminescence, 40 min; AID 488917, 2010; inhibition, % at 12.5 µM
Casp3 select – caspase-3 protease inhibitors, confirmation, selectivity assay for SENP inhibitor project, biochemical, single concentration; shares compounds with SENP7 inh; purified caspase-3, Z-DEVD-aminoluciferin luminescence, 60 min; hit rate 60% among 6,200; inhibition, % at 12.5 µM;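 active = mean inhibition above about 50%, limit read from the data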;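 note: plate controls were enzyme with DMSO for no effect and wells without caspase-3 for full effect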
SENP luc ctr – luminescence interference (SENP counter-screen); shares compounds with SENP7 inh; Pre-incubated SENP8/Z-RLRGG-aminoluciferin, luciferase luminescence interference; inhibition, % at 12.5 µM; hit rate 39% among 6,200; AID 488919;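 active = mean inhibition above about 50% when retested at one dose, limit read from the data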;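 note: plate controls were DMSO wells with completed reaction for no effect and substrate without enzyme for full effect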
Active calls of the source: *. Rows were chosen to be rich in hits. Some 2.7% of all compounds tested hit in one or more screens of this group.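 Rule for the calls, unless noted: active = mean inhibition above about 50% in the one-dose retest (limit read from the data); inactive = the rest.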

What do the screens show for `CCOC(=O)C1=C(COC(=O)CCNS(=O)(=O)c2ccc(C)c(C)c2)NC(=O)NC1C` (configuration not stated)?
SENP6 block: -5; SENP8 block-1: 6; SENP7 inh: 2; SENP8 block-2: -5

Results for CCOc1cccc(C(=O)Nc2nnc(-c3ccco3)s2)c1 ?
SENP6 block: 68*; HSP90 inh: 5; SENP8 block-1: -486; SENP7 inh: 73*; SENP8 block-2: 60*; SENP8 confirm: 20; SENP6 conf: 17; SENP7 confirm: 23; Casp3 select: 28; SENP luc ctr: 6

How did O=C(Nc1ccc(NC(=O)c2cc3ccccc3o2)cc1)c1ccco1 do in these assays?
SENP6 block: -14; HSP90 inh: 0; SENP8 block-1: -34; SENP7 inh: -4; SENP8 block-2: -8

How did O=C(C=Cc1cccnc1)c1ccccc1 do in these assays?
SENP8 block-1: 2

What do the screens show for `O=C(Nc1ccccc1)Nc1ccccc1C(=O)NCc1ccccc1`?
SENP6 block: 7; HSP90 inh: -1; SENP8 block-1: -400; SENP7 inh: 52*; SENP8 block-2: -4; SENP8 confirm: -2; SENP6 conf: -3; SENP7 confirm: 74*; Casp3 select: 34; SENP luc ctr: 6

How did COc1cc(OC)c(N(C)S(=O)(=O)c2cccc(C(=O)OCc3c(C)noc3C)c2)cc1Cl do in these assays?
SENP6 block: 10; HSP90 inh: 1; SENP8 block-1: 6; SENP7 inh: 8; SENP8 block-2: -3

How did Cc1c(CC(=O)O)c(=O)oc2cc(OCc3ccc(F)cc3F)ccc12 do in these assays?
SENP6 block: 11; HSP90 inh: 6; SENP8 block-1: -272; SENP7 inh: -3; SENP8 block-2: -8

How did CC(=O)c1sc(NC(=O)c2oc3ccc(F)cc3c2C)nc1C do in these assays?
SENP6 block: 45; SENP8 block-1: -469; SENP7 inh: 80*; SENP8 block-2: 57*; SENP8 confirm: 37; SENP6 conf: 39; SENP7 confirm: 17; Casp3 select: 50*; SENP luc ctr: 16

What do the screens show for `Cc1ccc(-c2nnc(-c3cccc(Br)c3)o2)cc1`?
SENP6 block: 74*; HSP90 inh: 3; SENP8 block-1: 7; SENP7 inh: 60*; SENP8 block-2: 37; SENP8 confirm: 24; SENP6 conf: 21; SENP7 confirm: 26; Casp3 select: 15; SENP luc ctr: 5

What do the screens show for `Cc1ccc(N2C(=O)C3C4C=CC(CNC(=S)N5CCN(c6cccc(C)c6)C(C)C5)(O4)C3C2=O)cc1` (configuration not stated)?
SENP6 block: 9; HSP90 inh: 0; SENP8 block-1: 34; SENP7 inh: -2; SENP8 block-2: -3

What do the screens show for `Cc1ccc(-n2c(C)cc(/C=N/Nc3ccc([N+](=O)[O-])cn3)c2C)cc1`?
SENP6 block: -20; HSP90 inh: 3; SENP8 block-1: 29; SENP7 inh: 9; SENP8 block-2: 0

What do the screens show for `O=C(Nc1ccc2c(c1)CCC2)c1cccs1`?
SENP6 block: 36; HSP90 inh: 4; SENP8 block-1: 14; SENP7 inh: 78*; SENP8 block-2: 62*; SENP8 confirm: 83*; SENP6 conf: 87*; SENP7 confirm: 96*; Casp3 select: 83*; SENP luc ctr: 83*

Results for Cc1ccsc1C(=O)N/N=C/c1ccc2c(c1)OCO2 ?
SENP6 block: 97*; HSP90 inh: 9; SENP8 block-1: -63; SENP7 inh: 100*; SENP8 block-2: 96*; SENP8 confirm: 96*; SENP6 conf: 100*; SENP7 confirm: 103*; Casp3 select: 99*; SENP luc ctr: 99*

Results for O=C1Cc2cccc(=O)c(O)c2C(=O)O1 ?
SENP8 block-1: -3

How did COc1ccc(O)c(/C=N/N2CCCCC2)c1 do in these assays?
SENP6 block: 80*; HSP90 inh: 0; SENP8 block-1: 26; SENP7 inh: 83*; SENP8 block-2: 77*; SENP8 confirm: 78*; SENP6 conf: 80*; SENP7 confirm: 96*; Casp3 select: 88*; SENP luc ctr: 69*

How did Cc1ccc(/C=N/c2sc3c(c2C#N)CCC3)o1 do in these assays?
SENP6 block: 93*; HSP90 inh: 2; SENP8 block-1: 16; SENP7 inh: 91*; SENP8 block-2: 90*; SENP8 confirm: 5; SENP6 conf: 84*; SENP7 confirm: 94*; Casp3 select: 36; SENP luc ctr: 52*

How did CCCCN1C[C@H](c2ccc(OC)cc2)[C@@H](CC(=O)Nc2ccc(OC)cc2)C1=O do in these assays?
SENP8 block-1: -2

Results for O=C(O)CC1NC(=O)N(c2ccccc2)C1=O (configuration not stated) ?
SENP6 block: -7; HSP90 inh: 0; SENP7 inh: 1; SENP8 block-2: -4

What do the screens show for `CC1C(=O)NN=C1C(=O)N/N=C\c1ccc(O)cc1O` (configuration not stated)?
SENP6 block: 71*; HSP90 inh: 4; SENP8 block-1: 8; SENP7 inh: 75*; SENP8 block-2: 61*; SENP8 confirm: 68*; SENP6 conf: 65*; SENP7 confirm: 87*; Casp3 select: 89*; SENP luc ctr: 24

Results for C=CCOc1ccccc1CNCCNC(=O)c1nonc1N ?
SENP6 block: 32; HSP90 inh: 3; SENP8 block-1: -20; SENP7 inh: 1; SENP8 block-2: 1
